Data reported in ChEMBL document CHEMBL4513146, “CO-ADD screening of Karazin Kharkiv National University (Ukraine) compounds”.
Results with a measured potency or affinity are listed apart.

tested on: Escherichia coli; settings: Concentration 32 ug.mL-1;; ASSAY_TEST Inhibition of Bacterial Growth; detection method Absorption (OD600); MEDIA CAMHB; plate type 384well; NBS; CORNING #3640; time 18 hr

SMILES	Inhibition [%]
CCOc1ccc(C(=O)CSc2nnc3c(=O)n(-c4cccc(OC)c4)ccn23)cc1	-13.86
COc1ccc(CN(c2ccc(C(C)C)cc2)S(=O)(=O)c2cccn3cnnc23)cc1	1.37
Cc1ccc(NC(=O)Cn2nc3ccc(-c4ccc(Cl)cc4)nn3c2=O)cc1F	-3.59
Cc1ccc(-c2ccc3nn(Cc4ccc(Cl)cc4)c(=O)n3n2)cc1C	-5.81
Cc1ccc(C)c(Cn2nc3c(=O)n(-c4ccc(C)c(C)c4)ccn3c2=O)c1	-6.59
CCOC(=O)c1ccccc1NC(=O)Cn1nc2c(Oc3cccc(C)c3C)nccn2c1=O	-6.35
CCOC(=O)C1CCN(c2nc3ccccc3n3c(=O)n(CC(=O)Nc4ccccc4F)nc23)CC1	-5.37
COc1cccc(Sc2nc3ccccc3n3c(=O)n(CC(=O)Nc4cccc(C#N)c4)nc23)c1	-6.13
N#Cc1ccc(NC(=O)Cn2nc3c(SC4CCCCC4)nccn3c2=O)cc1	-8.54
CC(C)Cn1c(=O)c2sccc2n2c(=O)n(CC(=O)N3CCC(Cc4ccccc4)CC3)nc12	-14.95
Cc1nnc2c(S(=O)(=O)N(Cc3ccc(F)cc3)c3ccc(F)c(F)c3)cccn12	3.7
COc1cccc(NC(=O)Cn2nc3ccc(SCc4ccc(Cl)cc4)nn3c2=O)c1	0.27
COc1ccc(NC(=O)Cn2nc3c(Sc4ccccc4)nccn3c2=O)cc1	-3.96
CC(C)c1nnc2c(=O)n(CC(=O)Nc3ccccc3)c3ccccc3n12	4.36
COc1ccc(-c2cc3c4nnc(SCC(=O)Nc5cccc(Cl)c5C)n4ccn3n2)cc1	-11.64
CCc1ccc(NC(=O)Cn2nc3c(Sc4ccccc4)nccn3c2=O)cc1	-4.33
Cc1cc(C)cc(N(Cc2ccccc2)S(=O)(=O)c2cccn3cnnc23)c1	-13.66
CC1CCc2c(sc3ncn4c(=O)n(CC(=O)Nc5ccc6c(c5)CCC6)nc4c23)C1 (centres undefined)	-2.81
CSc1cccc(NC(=O)Cn2nc3c(SC4CCCCC4)nccn3c2=O)c1	-5.86
COc1cc(NC(=O)Cn2nc3ccc(-c4ccc(Cl)cc4)nn3c2=O)cc(OC)c1	-10.38

SMILES	Inhibition [%]
COc1cccc(CNC(=O)CSc2nnc3c(=O)n(-c4ccc(F)cc4)ccn23)c1OC	2.01
Cn1c(=O)c2sccc2n2c(=O)n(CCOc3ccccc3)nc12	-12.23
O=C(CSc1nnc2c(=O)n(-c3ccc(Br)cc3)ccn12)Nc1cccc(Cl)c1	-6.43
COc1cc(OC)c(NC(=O)Cn2nc3c(SC4CCCCC4)nccn3c2=O)cc1Cl	-4.1
Cc1cccc(NC(=O)Cn2nc3c(SCc4ccccc4)nccn3c2=O)c1C	-6.74
COc1cccc(Oc2nccn3c(=O)n(CC(=O)Nc4ccc(OC)c(Cl)c4)nc23)c1	-5.35
Cc1cccc(C)c1NC(=O)Cn1nc2n(C)c(=O)c3c(c(-c4ccccc4)cn3C)n2c1=O	0.54
Cc1ccc(-n2ccn3c(SC(C)C(=O)Nc4ccc5c(c4)OCCO5)nnc3c2=O)cc1C (centres undefined)	-2.85
Cc1cccc(NC(=O)CSc2nnc3c4cc(-c5ccccc5)nn4ccn23)c1C	-6.36
Cc1nnc2ccc(S(=O)(=O)N(Cc3ccccc3F)c3ccc(Cl)cc3)cn12	-19.04
CCc1nnc2c(S(=O)(=O)N(Cc3cc(F)cc(F)c3)c3cccc(F)c3)cccn12	-5.05
CCOC(=O)c1cccc(NC(=O)CSc2nnc3ccc(C(=O)Nc4cccc(F)c4)cn23)c1	-5.71
Cc1cc2nn(CC(=O)Nc3cccc(C)c3C)c(=O)n2c(Nc2ccc(F)c(C)c2)n1	-7.8
O=C(CCc1nnc2c(N3CCCCC3)nc3ccccc3n12)NCc1ccccc1F	6.41
CCCCOc1ccc(-c2cc3c4nnc(SCC(=O)Nc5ccc(CC)cc5)n4ccn3n2)cc1	-11.54
O=C(CSc1nnc2n(CC3CCCO3)c(=O)c3sccc3n12)Nc1ccc(F)cc1Cl (centres undefined)	-12.15
N#CCn1nc2n(Cc3ccccc3)c(=O)c3ccccc3n2c1=O	2.96
CCc1nnc2ccc(S(=O)(=O)N(Cc3cccc(OC)c3)c3cccc(F)c3)cn12	-5.95
CCc1cccc(NC(=O)Cn2nc3c(SC4CCCCC4)nccn3c2=O)c1	-12.2
